# KCNH2 3.1 inh = blocks the human KCNH2 3.1 channel isoform | U2OS KCNH2 3.1, thallium flux FluxOr; active compounds read low | activity change, % (tested at about 1.8 µM) | 0.95% of 340,000 active;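 active = maximum activity change below -70%; inconclusive = maximum activity change from -70% to -50%; inactive = maximum activity change above -50%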;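 also: thallium influx rate constant from kinetic fluorescence after stimulation buffer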
#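 Virally transduced U2OS (3.1 isoform, 4 h infection in dark at RT) → overnight 37 C → FluxOr + Red40 in HBSS/HEPES, 45 min → stimulation buffer, 2 min kinetic read → rate constant vs DMSO controls.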
# Six1-Eya2 inh = Six1/Eya2 interaction inhibition; AID 651725; 0.56% of 360,000 active; activity change, % (no concentration beside the values); AlphaScreen GST-Six1/His-Eya2 binding, biochemical; active compounds read low
#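 Six1/Eya2 binding was read as AlphaScreen signal after compounds were pinned into GST-Six1 plus His-tagged Eya2 (5X stock 250/500 nM) in pH 8.0 Tris/NaCl/TCEP buffer, beads added, then incubated 1 h, 37 C, dark.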
# CtBP-E1A blk = blocks the CtBP interaction with E1A. AID 651724. AlphaScreen GST-E1A/His-CtBP binding, 1536-well; active compounds read low. 0.49% of 340,000 active. activity change, % (concentration not given with the values)
#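 AlphaScreen with 125 nM GST-E1A and 125 nM His-CtBP (5X stocks) in Tris pH 8.0, 300 mM NaCl, BSA, Tween 20, TCEP. Compounds preincubated 2 h at 37 deg C, then glutathione donor/nickel acceptor beads added for 1 h at 37 deg C in dark.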
# hERG WT inh = blocks the wildtype human KCNH2 potassium channel; activity change, % at 1.84 µM; Q12809; 0.37% of 340,000 active; U2OS, BacMam KCNH2, thallium flux FluxOr; active compounds read low;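 active = maximum activity change below -70%; inconclusive = maximum activity change between -70% and -50%; inactive = maximum activity change above -50%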
#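 U2OS cells transduced with wild-type KCNH2 virus are loaded with FluxOr dye for 45 min, and thallium flux is measured in kinetic reads before and after stimulation buffer. Rate constants are normalized to DMSO controls.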
# JMJD2E inh = JMJD2E (human) inhibition; JMJD2E catalytic domain, FDH-coupled NADH fluorescence (FDH is formaldehyde dehydrogenase); B2RXH2; Potency, µM (top dose mostly 57.1 µM), inactives show at the highest dose activity change, negative = inhibition, actives largely listed as inhibitors; 1.6% of 230,000 active; active = well fitted inhibition curve with a large enough effect, not every such curve was filed as active; inconclusive = small, poorly fitted or top-dose-only effect, or another doubt; inactive = no such curve, though single readings can be large or run the other way;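 also: potency is read from the fitted curve at half-maximal effect; 0% = wells with enzyme and -100% = buffer wells without enzyme; nearly all actives have a fitted effect of over 50% in size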
# Target sequence (B2RXH2 1-337 limits assumed): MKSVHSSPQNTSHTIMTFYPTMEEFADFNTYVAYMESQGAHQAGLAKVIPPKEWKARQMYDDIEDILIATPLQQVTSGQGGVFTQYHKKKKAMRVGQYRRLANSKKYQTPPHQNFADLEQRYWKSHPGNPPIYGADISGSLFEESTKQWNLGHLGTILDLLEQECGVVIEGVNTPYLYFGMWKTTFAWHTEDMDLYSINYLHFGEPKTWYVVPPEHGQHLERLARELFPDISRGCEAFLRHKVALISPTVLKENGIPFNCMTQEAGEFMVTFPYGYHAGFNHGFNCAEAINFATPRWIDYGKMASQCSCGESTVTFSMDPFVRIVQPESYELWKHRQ
# Active calls of the source: *; ? = inconclusive; / = no result given; ! = a repeat was not active. In the library only some 2% were active in any assay of this set; here they are far more common. Rule as the data show it, unless noted: active = activity change below about -65%; inconclusive = mostly about -30% to -63%; inactive = weaker than that. Unless noted, % is scaled to controls: 0 for no effect and ±100 for the full control effect.
SMILES,KCNH2 3.1 inh,Six1-Eya2 inh,CtBP-E1A blk,hERG WT inh,JMJD2E inh
O=C(Nc1nc(-c2ccc(F)c(F)c2)cs1)C1=COCCO1,10.2,3.9,2.8,-8.9,/
Cc1ccc(NC(=O)CSc2nnc(-c3ccncc3)n2N)cc1C,-7.2,1.4,3.1,-204.3*,-1.7%
O=C(CCS(=O)(=O)c1ccccc1)Nc1nc(-c2ccccn2)cs1,-13.8,-11.2,-79.8*,-1.3,/
COc1cc(/C=C/C(=O)Nc2ccc3nc4n(c(=O)c3c2)CCCC4)cc(OC)c1OC,-36.7,-85.4*,?,3.7,-7.0%
O=C(Oc1cccc(C(=S)N2CCOCC2)c1)c1ccc([N+](=O)[O-])cc1[N+](=O)[O-],-1.2,-68.8*,5.5,-10.5,/
Cc1cccc(C(=O)NCC(=O)NC(C)CCc2ccccc2)c1 (stereo unspecified),-19.1,5.7,4.9,-4.9,/
CCOc1ccc(OCC(O)CNC2CCN(Cc3ccccc3)CC2)cc1 (stereo unspecified),-13.2,-2.9,-0.3,14.5,8.0%
Oc1c(C(c2cccs2)N2CCN(c3ccccc3)CC2)ccc2cccnc12 (stereo unspecified),/,/,/,/,7.94µM*
COc1ccc(-n2c(=O)c3c4c(sc3n3c(=S)[nH]nc23)CCC4)cc1,-3.2,4.3,6.5,-5.2,-14.9%
CC1(C(=O)c2ccccc2)C2c3c(ccc4ccccc34)OC(=O)C21C(=O)N1CCOCC1 (stereo unspecified),/,-20.9,-11.7,-10.6,0.3%
C=CCn1c(SCC(=O)N(C)C2CCS(=O)(=O)C2)nc2ccccc2c1=O (stereo unspecified),-2.3,21.7,1.3,4.1,-7.3%
CC(NC(=O)c1cccc(Br)c1)c1ccccc1 (stereo unspecified),-5.0,3.8,-0.9,-4.5,4.0%
c1ccc(-c2nccc(-c3ccco3)n2)nc1,0.6,?,-67.4*,-6.6,?
O=C(CCC(=O)N1CCOc2ccc(Cl)cc21)NCCCN1CCN(Cc2ccccc2)CC1,-15.8,-2.4,1.3,9.6,/
COc1ccc2cc(-c3[nH]ncc3CN3CCCCO3)ccc2c1,4.1,2.2,-3.7,-26.4,-8.5%
COc1ccc(-c2cc(C(=O)N3CCN(c4ncccn4)CC3)c3ccccc3n2)cc1OC,-142.4*,3.4,6.2,15.6,/
CCOc1ccc(N2CC(O)(c3cccs3)[N+]3=C2CCCC3)cc1 (stereo unspecified),-102.2*,7.8,2.3,?,-4.1%
O=C(NN=Cc1cc(Cl)ccc1[N+](=O)[O-])c1cccc2ccccc12,/,-4.4,0.8,3.3,/
CN(C(=O)CSc1nnnn1-c1ccc(O)cc1)C1CCS(=O)(=O)C1 (stereo unspecified),3.3,2.7,-16.6,2.0,10.1%
Fc1c(CSC(=S)N2CCOCC2)cccc1CSC(=S)N1CCOCC1,-195.6*,3.5,-16.5,-151.7*,-2.6%
C/C=C(\C)C(=O)NCCN1C2=NC[C@H](C(C)C)N2C[C@@H]1Cc1ccc(OC)cc1,-37.1,-72.3*,-70.3*,-31.8,16.4%
N#C/C(=C\c1ccco1)C(=O)NCc1ccccc1,7.0,16.9,/,/,-0.5%
Cc1cc(N2CCN(c3nc(-c4ccccc4)cs3)CC2)c2ccccc2n1,-78.6*,-3.3,-0.8,-35.4,?
COc1ccccc1C(=O)Nc1ccnn1C1CCN(C/C=C/c2ccccc2)CC1,-106.7*,-1.7,-3.3,-120.6*,/
O=C1/C(=C/C=C/c2ccco2)SC(=S)N1NS(=O)(=O)c1ccccc1,-5.7,?,-15.5,-17.9,15.8µM*
SMILES,KCNH2 3.1 inh,Six1-Eya2 inh,CtBP-E1A blk,hERG WT inh,JMJD2E inh
CCC(C)(C)NC(=O)CN(C(=O)c1snc(C(N)=O)c1N)c1ccc2nc(C)sc2c1,-8.1,5.9,/,4.4,-26.0%
CCc1ccc(OCC(O)CN2CCN(c3ccccn3)CC2)cc1 (stereo unspecified),-34.1,-0.3,-3.0,30.7,/
Cc1oc(-c2ccccc2)nc1C(=O)OCC(=O)NCc1ccc(F)cc1,1.5,-0.9,-5.5,-8.6,/
CCN1CCN(c2ccc(N=Cc3ccc(O)cc3O)cc2)CC1,-1.2,-7.5,5.9,-14.4,14.1µM*
Oc1c(CN2CCOCC2)cc(COCc2ccccc2)c2cccnc12,-10.8,-91.5*,-88.2*,-7.7,25.1µM*
COc1ccc(N2CSC3=C(C#N)C(c4ccc(OC)c(OC)c4)CC(=O)N3C2)c(OC)c1 (stereo unspecified),2.8,-12.4,-4.1,2.5,-23.7%
CCCC(=O)NC(c1ccc(OC)cc1)c1ccc2cccnc2c1O (stereo unspecified),29.8,-89.7*,-88.3*,-0.7,22.4µM*
O=C(NCc1ccco1)C12CN(Cc3ccccc3)CC1C(c1cccc([N+](=O)[O-])c1)=NO2 (stereo unspecified),-22.6,-19.1,?,4.5,1.8%
CC(C)CNC(=O)CCCc1c[nH]c2ccccc12,-11.5,13.2,0.0,-70.4*,-5.3%
CC1CN(C(=O)CN2C(=O)NC3(CCCCCC3)C2=O)CC(C)O1 (stereo unspecified),-89.9*,5.2,7.5,-0.1,7.1%
O=[N+]([O-])c1cc(-c2csc(NCCc3nc4cc(Cl)c(N5CCCCC5)cc4n3CCCO)n2)ccc1Cl,-38.0,-11.4,/,-7.7,/
O=c1cc2oc3cc(O)c(O)cc3c(-c3ccccc3[N+](=O)[O-])c-2cc1O,4.2,-71.1*,/,2.8,/
CCC(C)c1c(N)n(S(=O)(=O)c2ccc(C)cc2)oc1=O (stereo unspecified),27.8,-76.8*,?,2.8,/
O=C1CCN(CCc2ccccc2)CCN1[C@H](CSc1ccccc1)Cc1ccccc1,-102.9*,-14.7,0.2,-141.0*,/
CC1(C)CC(NC(=O)c2coc(=O)c(Br)c2)CC(C)(C)N1,5.5,3.4,9.6,-11.4,?
Cc1ccc(C(=O)Nc2ccnc(-c3cccnc3)n2)cc1,-109.3*,-3.6,-15.8,-8.2,-4.3%
O=C(O)c1cc(N2N=C(C(F)(F)F)/C(=C/C=C/c3ccco3)C2=O)ccc1Cl,13.1,-78.2*,-11.1,7.0,2.5%
Cc1ccsc1C(=O)C1CCCN(Cc2cc(F)ccc2-n2cccn2)C1 (stereo unspecified),-80.9*,-0.8,-1.5,-0.2,7.8%
O=C1CC(c2ccco2)CC(O)=C1C=Nc1cc(Cl)ccc1Cl (stereo unspecified),20.5,-11.0,-5.0,-2.3,0.4%
Cc1cc(C)c(N)c(C(=O)O)c1,13.4,-2.3,/,2.8,?
CNC1C(O)C2OC3OC(C)CC(=O)[C@@]3(O)O[C@H]2[C@H](NC)C1O (stereo partly specified),/,/,/,/,3.6%

# Source: PubChem (National Center for Advancing Translational Sciences (NCATS))
